Assay results: PubChem BioAssay (Tox21)
Calls of active or inactive are those of the source. Entries that show only a call come without a potency. Calls come from the whole dose curve; as a rule, active = well fitted curve in the direction sought with a large enough effect in the repeat runs; inconclusive = weak or mixed curves; inactive = flat fitted curve, though single readings scatter.

Test: qHTS assay to test for compound auto fluorescence at 460 nm (blue) in HEK293 cell free culture (AID 720681)
Conditions: cell-free medium, autofluorescence 405/460 nm (blue); series mostly up to 91.3 µM
Summary of the method: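 Compounds were added to cell-free DMEM with 10% FBS and fluorescence read directly. The blue channel used 405 nm excitation and 460 nm emission, with triamterene as the reference fluorophore.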

Structure (SMILES)	Potency
Cc1cc(O)cc(C)c1Cl	inactive
COCC(=O)O	inactive
O=Nc1ccc(O)cc1	inactive
Oc1ccc(OCc2ccccc2)cc1	inactive
CC(C)Cc1ccccc1	inactive
CN(C)c1cccc(O)c1	inactive
CCOC(=O)C1OC1c1ccccc1 (stereo not drawn)	inactive
Cc1cc(NS(=O)(=O)c2ccc(N)cc2)no1	inactive
CC1COc2ccccc2N1C(=O)C(Cl)Cl (stereo not drawn)	inactive
CCc1ccc(O)cc1	inactive
OC1CCCC1	inactive
CCCCNC(N)=O	inactive
CS(=O)(=O)c1ccc([C@@H](O)[C@@H](CO)NC(=O)C(Cl)Cl)cc1	inactive
Clc1cc(Cl)c(Cl)cc1Cl	inactive
CC(C)(C)C(=O)C1C(=O)c2ccccc2C1=O	inactive
CC(=O)Nc1ccc(C(=O)O)cc1	inactive
CCCCCCCCCCCCN	inactive
CCCCC(CC)COC(C)=O (stereo not drawn)	inactive
CCCCCC/C=C/CCCCCCCC(=O)O	inactive
O=C1O[C@H](CO)[C@@H](O)[C@H](O)[C@H]1O	inactive
O=C1N=C(O)CN1/N=C/c1ccc(-c2ccc([N+](=O)[O-])cc2)o1	inactive
Nc1cc(-c2ccncc2)c[nH]c1=O	inactive
OCC1CCCO1 (stereo not drawn)	inactive
C[C@@H](O)[C@H]1C(=O)N2C(C(=O)O)=C(S[C@@H]3CN[C@H](C(=O)N(C)C)C3)[C@H](C)[C@H]12	inactive
CCCCCCCCCCC=CC1CC(=O)OC1=O (stereo not drawn)	inactive
COC(=O)Nc1nc2ccc(Sc3ccccc3)cc2[nH]1	inactive
OCCOCCOCCOCCO	inactive
O=C(O)c1ccc([N+](=O)[O-])cc1	inactive
